# High-throughput results deposited in PubChem by National Center for Advancing Translational Sciences (NCATS).
# A selection: hits, their analogues and other compounds. The true share with any hit is near 5.5%.
# Giardia kill: Small Molecules that selectively kill Giardia lamblia: qHTS; Giardia lamblia trophozoite viability; hit rate 0.15% among 340,000; AID 540267, 2011; activity change, % at 7.66 µM, hits read low; in the data active means activity change below about -80%; inconclusive means between about -30% and that limit;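 further: parasites exposed to compound for two days anaerobically before the ATP read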
#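 Trophozoite viability was measured as ATP-dependent luminescence, read 15-30 min after reagent addition. Before that, parasites at 100 cells/well were exposed to compounds for 48 h, anaerobically, at 37 deg C.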
# Sfp PPTase inh: qHTS Assay for Inhibitors of Bacillus subtilis Sfp phosphopantetheinyl transferase (PPTase) | Biochemical Sfp PPTase activity, qHTS | Potency, µM, without a hit: largest response in the series, negative = inhibition, most hits filed as inhibitors | hit rate 3.5% among 310,000 | AID 1490, 2009 | 4'-phosphopantetheinyl transferase ffp (Bacillus subtilis), Q9F4F7;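 further: the enzyme is Sfp with the accession as filed and its product quenches rhodamine fluorescence; potency means the concentration at half of the fitted maximal effect; 0% = enzyme reaction without inhibitor and -100% = no enzyme wells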
#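 Sfp 15 nM + cpd, 15 min RT; start w/ rhodamine-CoA 5 uM, BHQ-2-YbbR 12.5 uM (final); 50 mM Hepes pH 7.6, 10 mM MgCl2, 0.01% NP-40, 0.01% BSA; read 525/598 nm at 0 and 30 min.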
# ELG1 DNA repair: qHTS screen for small molecules that inhibit ELG1-dependent DNA repair in human embryonic kidney (HEK293T) cells expressing luciferase-tagged ELG1; hit rate 2.3% among 330,000; Potency, µM (series often up to 46.1 µM), without a hit: top-dose activity change, negative = inhibition, most hits filed as inhibitors; HEK293T ELG1-luciferase reporter, luminescence, 16 h; DNA damage induced by 5-fluorouridine; AID 504467, 2011; further: potency means the concentration at half of the fitted maximal effect; nearly all actives have a fitted effect of over 55% in size
#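 DMSO vehicle served as the neutral condition. Each well held 2,000 cells given 5-fluorouridine plus compound; after 16 hr at 37 °C/5% CO2, ONE-Glo was added and luciferase measured 30 min later.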
# FBPA coupling cs: qHTS Assay for Inhibitors of Fructose-1,6-bisphosphate Aldolase from Giardia Lamblia: Coupling assay counterscreen; coupling enzyme system counterscreen, AmpLite Red fluorescence; activity change, negative = inhibition, % at 58.2 µM, hits read low; hit rate 0.67% among 290,000; AID 2472, 2010; in the data active means activity change below about -30%
#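 Final compound at 57.5 uM, incubated 10 min at RT with coupling enzyme reagent (glyceraldehyde-3-phosphate), then 20 min with substrate and AmpLite Red detection. Fluorescence read at 525/598 nm; tests interference with the coupling assay, not aldolase inhibition.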
# Starred values were filed as active, the others as inactive; u = inconclusive; x = no result given. Unless noted, the call rests on the fitted dose curve; in most records, active means well fitted curve in the direction sought with a large enough effect; inconclusive means small, poorly fitted or top-dose-only effect, or another doubt; inactive means no such curve, though single readings can be large; an effect the other way counts as inactive or inconclusive. Unless noted, on the % scale 0 is the no-effect control and ±100 the full control effect.
SMILES,Giardia kill,Sfp PPTase inh,ELG1 DNA repair,FBPA coupling cs
COc1ccc(CN2CCC3C=CCC(C(=O)O)C3C2=O)cc1OC (stereo not given),-15.8,2.4%,x,6.7
CCOC(=O)CC1=C(C(=O)OCC)C(c2ccc(OC)cc2OC)C(C#N)=C(N)O1 (stereo not given),-10.4,79.4µM*,27.4%,-25.9
COc1cccc(CNC(=O)COC(=O)c2ccc(Cl)s2)c1,-9.2,x,28.3%,x
O=C1c2ccccc2-c2onc3c(N4CCN(CCO)CC4)cc(N4CCN(C(=O)c5ccco5)CC4)c1c23,7.1,5.01µM*,u,-23.4
O=C(CSc1ccc(-c2ccco2)nn1)NCCc1ccccc1,-8.8,31.6µM*,0.0%,-4.4
O=C1C=CC(=O)c2c(O)c(Cl)c(Cl)c(O)c21,x,11.2µM*,x,-90.0*
Cc1cc(O)ccc1NC(=S)NC(=O)c1cncc(Br)c1,-15.6,56.2µM*,-7.7%,1.6
Cc1ccc(-n2c(C)nn(Cc3ccc([N+](=O)[O-])cc3)c2=O)cc1,2.3,17.5%,u,0.7
C(=C\c1nc(N2CCCCCC2)c2ccccc2n1)/c1ccccc1,3.4,28.2µM*,-2.8%,-7.2
COC(=O)C1(C)C=C(Nc2ccc(OC)cc2)C(=O)N1c1ccc(OC)cc1 (stereo not given),x,-13.6%,x,0.7
Cc1nc2c(c(=O)[nH]1)CSCC2,x,-8.6%,x,-0.2
Cn1c(NC(=O)c2ccc(C(C)(C)C)cc2)cc(=O)n(C)c1=O,-26.2,8.0%,u,1.7
COc1ccc(C(=S)N2CCN(c3cccc(Cl)c3)CC2)c(OC)c1,-11.7,17.8µM*,u,3.6
O=C(C[C@@H]1C/C=C\C[C@H](Cc2ccc(F)cc2)C(=O)OC[C@H]2CCCN2C1=O)NCCO,-12.8,x,6.7%,x
CC(NC(=O)C1CCC(CNS(=O)(=O)c2ccccc2)CC1)c1ccccc1 (stereo not given),-8.9,5.3%,-1.5%,-2.1
CC1(c2ccc3c(c2)OCCCO3)NC(=O)N(CC(=O)Nc2cccc(C#N)c2)C1=O (stereo not given),5.6,x,u,x
CCCOc1ccccc1C1NC(=O)NC(C)=C1C(=O)OCCOC (stereo not given),13.9,5.8%,6.5%,-0.9
COC(=O)c1ccc(NC(=S)NC(=O)c2cccnc2)cc1,3.5,89.1µM*,-3.0%,-1.2
CCCN1C(=O)S/C(=C\c2ccc(N3CCOCC3)o2)C1=O,6.7,3.16µM*,u,-49.6*
C=CCNC(=O)/C(C#N)=C/c1c(C)nn(-c2ccccc2)c1Cl,-6.9,79.4µM*,-21.1%,0.7
COc1ccc(S[C@@H](CCN2CC[C@H](NC(=O)OCc3ccccc3)CCC2=O)c2ccccc2)cc1,16.9,x,18.3µM*,x
O=[N+]([O-])c1ccc(S(=O)(=O)N2CCN(Cc3ccco3)CC2)cc1,-6.0,56.2µM*,6.4%,0.0
Cc1ccc(C(=O)COC(=O)c2cnccn2)cc1,19.9,-3.9%,8.5%,2.7
Cc1ccc(C(=O)OCC(=O)N(CC(C)C)c2c(N)n(Cc3ccccc3)c(=O)[nH]c2=O)cc1[N+](=O)[O-],16.8,x,-2.9%,x
CC(C)(COP(=O)(O)OP(=O)(O)OC[C@H]1O[C@@H](n2cnc3c(N)ncnc32)[C@H](O)[C@@H]1OP(=O)(O)O)C(O)C(=O)NCCC(=O)NCCS (stereo not given in full),x,39.8µM*,x,x
SMILES,Giardia kill,Sfp PPTase inh,ELG1 DNA repair,FBPA coupling cs
COc1cc(C(=S)N2CCN(c3cccc(Cl)c3)CC2)ccc1O,-5.2,10µM*,u,3.7
O=C(CSc1ccc(Cl)cc1)NC1CCCC1,0.6,16.1%,u,2.9
CCN(CC)CC(O)Cn1c(C)c(-c2ccccc2)c2cc([N+](=O)[O-])ccc21 (stereo not given),39.9,-14.8%,-2.5%,-1.2
CC(=O)Nc1cc2c(cc1Br)-c1ccccc1C2,9.3,x,x,x
Cc1ccc(NC(=S)/C(=C(\[O-])c2ccc(F)cc2)[n+]2ccccc2)cc1,-5.1,44.7µM*,17.7%,-0.5
O=S(=O)(c1ccc2ccccc2c1)N1CCOCC1,13.8,15.5%,u,-1.7
COc1ccc(N2CCN(C(=O)c3ccc(Cn4c(=S)[nH]c5ccc(N6CCOCC6)cc5c4=O)cc3)CC2)cc1,-6.0,70.8µM*,u,-0.7
CCOC(=O)c1cccc(NC(=O)CSc2nc3cccnc3n2C)c1,-3.2,8.9%,18.4µM*,2.7
CCOc1cc2[nH]c(=S)n(CCCC(=O)NCc3ccccn3)c(=O)c2cc1OCC,4.6,-8.9%,-9.8%,x
CC1=C(C(=O)N2CCOCC2)C(c2ccc(O)cc2)NC(=S)N1 (stereo not given),-1.7,u,20.2%,0.3
CN=c1scc(-c2cccs2)n1/N=C/c1ccc(O)c(O)c1O,-92.5*,11.2µM*,u,-16.1
Cc1[nH]c(=S)c(C#N)c(-c2ccccc2)c1C(=O)Nc1ccccc1,1.3,28.2µM*,u,15.6
O=c1c(CCc2ccccc2)nc2cnc(N3CCOCC3)nc2n1C[C@H]1CCCO1,x,11.6%,x,7.5
O=c1cc(C(F)(F)F)[nH]c(=S)n1-c1ccccc1,6.0,35.5µM*,20.3%,0.9
Cc1ccc(-n2c(SCC(=O)NCc3ccco3)nc3sc(C)c(C)c3c2=O)cc1,-5.2,-3.0%,-3.8%,1.4
CC1(C)C(C(=O)OCC(Cl)(Cl)Cl)N2C(=O)C(NC(=O)Cc3ccccc3)C2S1=O (stereo not given),-13.2,-12.1%,-8.0%,-0.7
CCc1nc(SCC(=O)Nc2ccc(F)cc2)c2c(=O)n(C)c(=O)n(C)c2n1,-0.1,5.7%,-0.2%,3.7
C/C(=N\NC(=O)COc1ccccc1-c1ccccc1)c1ccccn1,-19.3,10.0%,u,-1.3
CN(Cc1ccccc1)C(=O)CCSc1nc(-c2ccc3c(c2)OCO3)cc(C(F)(F)F)n1,-3.1,1.2%,16.4µM*,-1.1
COc1ccc(NC(=O)CSc2nncn2C)cc1,-17.0,3.7%,u,8.4
COc1cc(NC(=O)c2ccccc2-c2ccccc2)cc(OC)c1OC,x,3.8%,u,6.2
COc1cc(NC(=O)c2ccccn2)cc(OC)c1OC,-8.7,-18.4%,u,0.6
CC(=O)C1=C(C)OC(N)=C(C#N)C1c1cccc2ccccc12 (stereo not given),-2.0,-25.3%,6.3%,-33.5*
S=c1[nH]c(-c2ccccc2)cn1/N=C/c1ccncc1,-6.2,79.4µM*,-12.6%,-1.0
Cn1cc(CN(Cc2ccccc2)C[C@@H]2CCC(=O)N2)c(-c2ccccc2F)n1,-29.9,21.2%,2.9%,-1.3
CC[C@]12c3[nH]c4ccc(OC)cc4c3CCN1C(=O)C(CC(=O)NCCCOC)C[C@@H]2C(=O)N1CCN(C(=O)c2ccco2)CC1 (stereo not given in full),3.9,x,13.1%,x
Fc1ccc(CSc2ccc(-c3ccco3)nn2)cc1,-11.3,50.1µM*,u,0.4
CC1=C(C(=O)OCc2ccc3c(c2)OCO3)C(c2ccccc2)NC(=O)N1 (stereo not given),4.0,-16.6%,2.06µM*,0.3
Cn1c(=O)[nH]c(=O)c2c1nc(N1CCCCC1)n2CCCSc1nc2ccccc2s1,-12.5,-12.5%,20.6µM*,-1.8
COc1ccc(CN2CCNC(=O)C2CC(=O)N2CCCN(C(C)=O)CC2)c(OC)c1 (stereo not given),-20.6,7.3%,10.6%,-7.8
